# Bioassay records: PubChem BioAssay, National Center for Advancing Translational Sciences (NCATS)
# PTAP-TSG101 blk = TSG101-PTAP interaction inhibition, HIV-1 budding | Fluorescence polarization, FITC-PTAP peptide/Tsg101, 20 min | Potency, µM (top dose mostly 115 µM), usual class: inhibitors | 44,000 tested, under 10 active; note: potency is the fitted concentration of half-maximal effect; 0% is about no effect
#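 Compounds pinned into 10 uM Tsg101 binding domain, then 50 nM FITC-PTAP peptide added in pH 7.5 HEPES buffer; FP read after 20 min, room temperature. Total S+P intensity flags fluorescent compounds; active cut-off <25 µM, efficacy <60%.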
# B2AR arrestin ag = ADRB2 beta-arrestin recruitment; P07550; HTLA Tango cells, beta-arrestin recruitment, luciferase luminescence, 18 h; Potency, µM (doses to about 46.1 µM), actives largely listed as activators; 44,000 tested, under 10 active;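 note: potency is the fitted concentration of half-maximal effect; 0% = DMSO and full agonism = EC100 isoproterenol or metaproterenol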
#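 Tango cells (recombinant beta2-AR, beta-arrestin, tTA-driven luciferase), 1500/well in DMEM 1% FBS, treated 18 h at 37 °C with compounds up to 46 µM; luciferin mix added, luminescence read after 15 min; %activity curves fitted and curve-classed.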
# OvCa metastasis = inhibitors of ovarian cancer cell adhesion and invasion in omental model. SKOV3ip1-GFP adhesion/invasion on 3D omental model, fluorescence. actives 0.1% (n = 46,000). AID 1963576. Potency, µM (series often up to 45.8 µM), without a hit: top-dose activity change, negative = inhibition, usual class: inhibitors;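 note: potency is the fitted concentration of half-maximal effect; plate controls were DMSO wells for no effect and tomatine positive control wells for full effect; nearly all actives have a fitted effect of over 65% in size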
#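 qHTS, 4-pt dose (0.36-46 umol/L); SKOV3ip1-GFP, 1,200 cells/well, no FBS; primary omental fibroblast/mesothelial co-culture 48 h pre-grown; 2 h RT + 16 h 37 C; PBS wash, 4% PFA; GFP count 488/509 nm.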
# DRV1 agonist = GPR32 (DRV1) agonism, beta-arrestin recruitment | CHO-K1 GPR32 beta-arrestin PathHunter luminescence, 90 min; zero percent set by DMSO-only wells | O75388 | actives 2.5% (n = 48,000) | activation, % at 76.9 µM;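 active = activation of at least 60% and not above a set upper limit, about 1 call in 100 departs from these limits; inconclusive = activation of 40% to 60%, or above that upper limit; inactive = activation under 40%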; note: 0% is about no effect
#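 PathHunter enzyme-fragment complementation, CHO-K1 GPR32 stable line; 2,500 cells/well, overnight attach; cpd 90 min 37 °C 5% CO2; detection reagent 1 h RT; chemiluminescence. DMSO = EC0.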
# NTMT1 inhibitor = inhibitors of human N-terminal methyltransferase NTMT1 | Q9BV86 | NTMT1 MTase-Glo SAH luminescence, purified enzyme | Potency, µM (top dose mostly 114 µM), for inactives: at the highest dose activity change, negative = inhibition, most hits filed as inhibitors | actives 2.5% (n = 59,000) | AID 1645870;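 note: potency is the fitted concentration of half-maximal effect; plate controls were DMSO vehicle for no effect and no enzyme for full effect; nearly all actives have a fitted effect of over 65% in size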
# GALK inh = inhibitors of human galactokinase (GALK). recombinant GALK, Kinase-Glo ATP luminescence, 1 h. P51570. 44,000 tested, under 10 active. Potency, µM (titrated, usually from 57.5 µM), for the others: top-dose activity, negative = inhibition, usual class: inhibitors;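 note: plate controls were full GALK reaction for no effect and reaction lacking GALK for full effect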
# Target sequence (P51570 whole entry, looked up): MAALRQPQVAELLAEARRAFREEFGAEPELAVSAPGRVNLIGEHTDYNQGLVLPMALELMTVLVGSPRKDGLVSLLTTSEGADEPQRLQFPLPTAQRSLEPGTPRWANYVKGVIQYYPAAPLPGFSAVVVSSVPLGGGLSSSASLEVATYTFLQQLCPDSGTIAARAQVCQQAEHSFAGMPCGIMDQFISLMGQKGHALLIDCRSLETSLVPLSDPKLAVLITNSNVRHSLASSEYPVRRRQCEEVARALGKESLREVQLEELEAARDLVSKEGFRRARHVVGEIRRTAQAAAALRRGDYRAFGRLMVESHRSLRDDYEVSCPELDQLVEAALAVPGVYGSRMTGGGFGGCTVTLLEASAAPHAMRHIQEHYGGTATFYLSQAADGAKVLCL
#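 Luminescent ATP-depletion readout (Kinase-Glo Plus, 10 min) after 1 h RT reaction of 5 nM GALK, 35 uM ATP, 100 uM galactose, pH 8.0 HEPES buffer. Decreased kinase activity scored as inhibition.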
# * marks the source's active call; other numbers are inactive results; i = inactive; ? = inconclusive; nt = no result shown; ! = not confirmed by another sample; [ ] = remark or other dose. A selection: hits, their analogues and other compounds. The true share with any hit is near 3.8%. Unless noted, calls come from the whole dose curve; as a rule, active = well fitted curve in the direction sought with a large enough effect; inconclusive = small, poorly fitted or top-dose-only effect, or another doubt; inactive = no such curve, though single readings can be large; an effect the other way counts as inactive or inconclusive.
SMILES,PTAP-TSG101 blk,B2AR arrestin ag,OvCa metastasis,DRV1 agonist,NTMT1 inhibitor,GALK inh
O=c1cc(-c2ccccc2)oc2ccccc12,nt,nt,nt,62.3*,100µM*,nt
CC1=C(C(=O)OCC2CCCCC2)C(c2ccc(F)cc2F)CC(=O)N1 (stereo unspecified),i,i,i,13.2,-2.7%,0.6%
O=C(CCC1CCN(Cc2ccccc2)CC1)c1ccc2c(c1)NCCCC2,nt,nt,nt,81.2*,?,nt
O=S(=O)(NCCc1csc(-c2ccc(F)cc2)n1)c1ccc(Cl)cc1,i,i,1.6%,63.6*,1.7%,-1.9%
CCc1ccccc1Nc1ncnc2c1cnn2-c1ccc(Cl)cc1,i,i,-0.5%,73.1*,?,-0.1%
Cc1cc(-c2cc(O)ccc2Cl)cc2nnc(Nc3ccc(OCCN4CCCC4)cc3)nc12,nt,nt,nt,nt,20µM*,nt
S=P(N1CC1)(N1CC1)N1CC1,nt,nt,-6.1%,?,15.8µM*!,nt
CCCN(Cc1cccs1)C(=O)Nc1ccc(Br)cc1F,i,i,-5.9%,-5.7,0.7%,1.9%
CN1CCN(CCCN2c3ccccc3Sc3ccc(Cl)cc32)CC1,nt,nt,15.9%,2.5,?,nt
O=C1c2ccccc2-[n+]2ccc3c([nH]c4ccccc43)c21,nt,nt,2.35µM*,nt,44.7µM*,nt
CCC(=O)N1CCc2cc(Br)cc(S(=O)(=O)N3CCCC(C(=O)Nc4ccc(OC)cc4OC)C3)c21 (stereo unspecified),i,i,6.5%,2.1,89.1µM*,6.7%
CCOc1ccc(-c2cn3c(n2)sc2cc(C(=O)NCCCN4CCCCC4)ccc23)cc1,i,i,11.2µM*,-12.5,50.1µM*,-1.5%
O=C(Cn1c(=O)oc2cc(S(=O)(=O)N3CCCC3)ccc21)NCc1ccc(Cl)cc1,i,i,i,?,?,-4.0%
CN(C)CCNc1ncnc2c1cnn2-c1cccc(Cl)c1,i,i,6.2%,87.2*,-18.0%,-5.2%
Cc1cccc(NC(=O)Cn2nnc(C(=O)Nc3ccc(F)c(Cl)c3)c2N)c1,i,i,1.7%,-8.5,-6.0%,1.3%
Cc1cc(C(=O)Nc2ccc(NC(=O)Cc3ccc(Cl)c(Cl)c3)cc2)no1,nt,nt,nt,nt,0.1%,nt
O=C(NC1CCCC1)c1c[nH]c2ccc(S(=O)(=O)Nc3cccc(C(F)(F)F)c3)cc2c1=O,i,i,i,82.3*,12.3%,0.0%
C[C@@H]1C(=O)O[C@H]2C[C@]34[C@H]5C[C@@H](C(C)(C)C)[C@]36[C@@H](OC(=O)[C@H]6O)O[C@]4(C(=O)O5)[C@]21O,nt,nt,nt,nt,5.8%[29.8 µM],nt
CC(=O)Nc1cccc(-c2nnc(SCC(=O)c3ccc([N+](=O)[O-])cc3)o2)c1,i,i,3.9%,?,14.4%,9.0%
CNCc1ccc(C)c(NC(=O)c2ccc(Nc3nc(-c4ccccc4)c4ccccc4n3)cc2)c1,nt,nt,nt,nt,35.5µM*,nt
CCN(CC)CCCNC(=O)c1ccc(-c2nc(CN3CCc4ccccc43)c(C)o2)cc1,i,i,?,95.3*,-17.9%,3.9%
CCc1ccccc1Nc1ncnc2c1cnn2-c1ccc(C)cc1C,i,i,4.6%,?,?,2.8%
Fc1ccc(-c2noc3ncnc(Nc4ccc(F)cc4F)c23)cc1,i,i,2.2%,22.9,-14.0%,3.2%
